Compounds with a hit are over-represented: about 4.6% of the library has one in this group of screens.
PfHsp90 set2 = growth inhibition of PfHsp90-expressing yeast, primary screen, antimalarial PfHsp90 inhibitor project, S. cerevisiae, BacTiter-Glo luminescence, single point, set 2. BacTiter-Glo ATP, 48 h; yeast lacking PDR1 and PDR3 efflux regulators. inhibition, % at 9.4 µM. hit rate 0.32% among 310,000;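 active = every replicate shows inhibition above about 80%, whatever the replicate mean, limit read from the data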
tim10-1 inh = growth inhibitors of tim10-1 mutant yeast, primary screen, luminescence, uHTS. S. cerevisiae tim10-1 ts strain growth, BacTiter-Glo, 24 h. inhibition, % at 20 µM. hit rate 2.2% among 330,000;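 active = inhibition of at least 40%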;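 also: mutant grown at 25 °C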
tim23-1 inh = growth inhibitors of tim23-1 mutant yeast, primary screen, luminescence, uHTS. S. cerevisiae tim23-1 growth, BacTiter-Glo luminescence, 24 h. inhibition, % at 20 µM. hit rate 1.3% among 330,000. AID 463212, 2010;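 active = growth inhibition of the mutant yeast at or above 50%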;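 also: temperature-sensitive mutant grown at 25 °C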
SKKanGAS inh = S. pyogenes SKKanGAS growth inhibitors in kanamycin, primary screen, streptokinase expression inhibitor project, SKKanGAS strain, BacTiter-Glo luminescence; 6 h; inhibition, % at 7.5 µM; hit rate 1.3% among 300,000;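 active = mean replicate score, as percent of positive control median, at least 50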;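 also: strain carries kanamycin resistance gene driven by streptokinase promoter and grows in 40 µg/ml kanamycin; loss of luminescence reflects streptokinase promoter inhibition or plain growth inhibition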
V-ATPase pH = regulators of yeast V-ATPase proton pumping, primary screen, pHLuorin cytosolic pH fluorescence | S. cerevisiae | response, % at 10 µM | hit rate 0.37% among 350,000; in the data active = response mostly above about 7.3%, no sharp cut-off; inactive = mostly below about 5.4%; also: actives read high
TIM10 inh = growth inhibitors of isogenic TIM10 control yeast, primary screen, counter-screen for tim10-1 yeast inhibitor project, luminescence, uHTS; S. cerevisiae TIM10 strain growth, BacTiter-Glo luminescence, 24 h; hit rate 1.4% among 330,000; inhibition, % at 10 µM;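 active = inhibition of 40% or more at the single tested concentration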;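 also: wild-type TIM10 isogenic control strain grown at permissive 25 °C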
TIM10 conf = growth inhibitors of wild-type TIM10 yeast, confirmation, counter-screen for tim10-1 synthetic lethality project, single concentration, luminescence, S. cerevisiae; S. cerevisiae tim10 strain growth, BacTiter-Glo luminescence, 24 h; shares compounds with TIM10 inh; hit rate 63% among 4,600; inhibition, % at 10 µM; AID 463215, 2010;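 active = inhibition of yeast growth at or above a set limit in either of two replicates at 10 µM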; also: this counterscreen used the strain with wild-type TIM10
Hits are given with their value; . = inactive; / = no result shown.

SMILES	PfHsp90 set2	tim10-1 inh	tim23-1 inh	SKKanGAS inh	V-ATPase pH	TIM10 inh	TIM10 conf
CCOC(=O)N1CCN(C(=O)c2ccc3c(c2)sc2nc(-c4ccccc4)cn23)CC1	.	.	.	.	.	44.5	52.8
N#CC1(NC(=O)CSc2nnc3n2CCCCC3)CCCCC1	.	.	.	/	.	81	.
CCCCCCn1cnc2c(oc3nc4c(cc32)CCCC4)c1=O	.	.	.	.	.	43.2	.
CCC(=O)N1CCN=C1SCc1ccccc1	.	.	.	.	.	.	/
O=C1CC(c2ccccc2)=Nc2ccccc2N1Cc1ccccc1	.	.	.	.	.	40	.
Cc1ccsc1CN(C)C(=O)CN1C(=O)NC2(CCCc3ccccc32)C1=O (stereo not drawn)	.	.	.	/	.	96	.
Oc1ccc(-c2nc3ccc4ccccc4c3c3c2CCC3)cc1O	97.7	.	.	.	.	41.4	36.4
O=C(/C=C/c1ccccc1)Nc1scc(-c2ccccc2)c1C(=O)O	.	/	/	.	.	/	/
CC1=C(C(=O)OCc2ccc(C)cc2)C(c2ccc(O)c([N+](=O)[O-])c2)NC(=O)N1 (stereo not drawn)	.	.	.	.	/	.	/
CCNS(=O)(=O)c1ccc(NC(=O)c2ccc(Cn3cc([N+](=O)[O-])cn3)o2)cc1	.	.	.	.	.	47	.
NCCNC[C@@H]1COC2(CCCCCCCCCCC2)O1	.	.	.	.	.	.	/
COc1ccc(-c2cn(Cc3ccc(C(=O)NCc4ccc(C)cc4)cc3)c(C(C)N)n2)cc1 (stereo not drawn)	.	.	.	.	.	.	/
O=S(=O)(c1ccc2c(c1)OCCO2)N1CCC(n2cnc3cc(F)ccc32)CC1	.	.	.	.	.	.	/
Fc1ccccc1/C=N/n1cc(-c2ccccc2)[nH]c1=S	.	.	.	.	.	45.5	46.5
Cc1ccc(C(=O)C[n+]2cc(-c3ccc(C)cc3)n3c2CCCCC3)cc1	.	.	.	.	.	46.4	.
Fc1ccc(-n2c(-c3ccco3)nc3nc4ccccc4nc32)cc1	.	.	.	.	.	.	/
Cc1ccc(Cl)cc1N1CCN(C(=O)c2ccc3nc[nH]c3c2)CC1	.	.	.	.	.	48	37
COCCCNC(=O)/C(C#N)=C/c1cccc(NC(=O)c2ccccc2Cl)c1	.	.	.	.	.	45	46
COC(=O)c1ccc(NC(=S)NC2CCc3ccccc32)cc1 (stereo not drawn)	.	.	.	.	.	46.9	31.2
CS(=O)(=O)N1CC(C(=O)O)Oc2ccc(CC(=O)O)cc21 (stereo not drawn)	.	.	.	.	.	.	/
CC(C)(C)CC(C)(C)NC(=O)Nc1cccc([N+](=O)[O-])c1	.	.	.	.	.	46.5	45.4
COc1ccc(-c2coc3cc(O)cc(O)c3c2=O)cc1OC	.	.	.	.	.	.	/
Cc1ccc(CN2C(=O)C(C)(C)Oc3ccc(C(=O)N4CCCCC4)cc32)cc1	.	.	.	.	.	45	.
CC(C)Cn1c(N)c(C(=O)COC(=O)c2ccc(Cl)cc2)c(=O)n(C)c1=O	/	.	.	.	.	.	/
Cc1nn(Cc2c(F)c(F)c(F)c(F)c2F)c(C)c1NC(=O)c1nn(C)c(C)c1Br	.	.	.	.	.	.	/
SMILES	PfHsp90 set2	tim10-1 inh	tim23-1 inh	SKKanGAS inh	V-ATPase pH	TIM10 inh	TIM10 conf
Cc1ccc(-c2nnc(N3CCN(C(=O)COc4ccccc4)CC3)c3ccccc23)cc1	.	.	.	.	.	.	/
COc1cccc(NC(=O)Nc2nc(SC)ns2)c1	.	.	.	.	.	.	/
O=C(COc1ccc(C(=O)c2ccccc2)cc1)Nc1cccnc1	.	.	.	.	.	.	/
COC(=O)c1c(NC(=O)c2nc3ccccc3s2)sc2c1CC(C)(C)NC2(C)C	.	.	.	.	.	55	36
O=C(N=C1c2ccccc2CN1c1ccc(F)c(F)c1)c1cccnc1	.	.	.	/	.	48.6	.
O=C(Nc1ccc(S(=O)(=O)N2CCCCC2)cc1)c1ccccc1Cl	/	.	.	.	.	45	39
CC1=CCC2C(=O)N(c3ccc4ccccc4n3)C(=O)C2C1 (stereo not drawn)	.	.	.	.	.	.	/
CCCCn1cnc2c(oc3nc4c(cc32)CCCC4)c1=O	.	.	.	.	.	.	/
CC1(C)NC(=O)N(CC(O)CN(c2ccccc2)S(=O)(=O)c2ccccc2[N+](=O)[O-])C1=O (stereo not drawn)	.	.	.	.	.	.	/
CCOc1ccc(C(CC(=O)O)NC(=O)Cc2ccc(Cl)cc2)cc1 (stereo not drawn)	.	.	.	.	.	.	/
CN(CC(=O)Nc1ccccc1C(F)(F)F)C(=O)CSc1nnc(-c2ccncc2)n1C	.	.	.	/	.	.	/
O=C(c1ccco1)N1CCN(S(=O)(=O)/C=C/c2ccccc2)CC1	.	.	.	.	.	.	/
CCOC(=O)c1ccc(Nc2cc(C)nc(-c3ccccc3O)n2)cc1	/	.	.	.	.	.	/
O=C1CC(N2CCC(c3nc4ccccc4o3)CC2)C(=O)N1c1ccc(Cl)c(C(F)(F)F)c1 (stereo not drawn)	104	.	.	.	.	43	.
COc1cc(NC(=O)c2cccs2)ccc1NC(=O)c1ccco1	.	.	.	.	.	47.4	.
CNC(=S)NCc1ccc2[nH]c(C)cc2c1	.	.	.	.	.	.	/
COc1ccc(C(=O)/C=C/c2ccccc2F)c(OC(=O)c2ccc([N+](=O)[O-])cc2)c1	.	.	.	.	.	44	41
COc1cc(C(=O)NCCNC(=O)C2CCCNC2=O)cc(OC)c1OC (stereo not drawn)	.	.	.	.	.	40	.
CCOc1ccc(S(=O)(=O)N2CCN(C(=O)C3CCC3)CC2)cc1	.	.	.	.	.	.	/
CC(C)CCOP(=O)(c1ccc(N(C)C)cc1)C(O)c1ccc(C(C)C)cc1 (stereo not drawn)	.	.	.	.	.	.	36.3
CC(C)CCOP(=O)(c1ccc(N(C)C)cc1)C(O)c1ccccc1F (stereo not drawn)	.	.	.	.	.	50.1	41.4
CCn1nc(C(=O)OCC(=O)N(CCC#N)c2ccccc2)c2ccccc2c1=O	.	.	.	/	.	.	/
CCOc1cc(/C=N/NC(=O)COc2ccccc2C)ccc1OC(=O)c1cccs1	.	.	.	.	.	40.6	.
COc1ccc(N=Nc2c(C)n[nH]c2C)cc1	.	.	.	.	.	.	/
